Test systems include K-562 leukemia; MALME-3M melanoma; MDA-MB-231 breast; RXF 393 renal; SF-268 CNS; SF-295 CNS; SF-539 CNS; UACC-257 melanoma; M14 melanoma; HCT-15 colon; HT29 colon; SNB-75 CNS; SNB-19 CNS; U251 CNS; SK-MEL-5 melanoma; UACC-62 melanoma; LOX IMVI melanoma; SK-MEL-28 melanoma; SK-MEL-2 melanoma; PC-3 prostate.
Common to all, as to assay: NCI-60 one-dose screen, 48 h (100 = growth as untreated, 0 = no growth, -100 = all killed)
Common to all, as to conditions: 10 µM unless noted

Compounds without any hit were thinned out: in the full panel of roughly 83,000, 20% have a hit.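 The endpoint reported here, percent growth, reads 100 for growth as untreated, 0 for no net growth and -100 for all cells dead.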 Unmarked numbers belong to inactive results. The source made the active and inactive calls. Rule for the calls: active = growth percent below 10; inactive = the rest.

In the case of `Cc1ccc([N+](=O)[O-])cc1NC(=O)Nc1cccc(F)c1`, the growth in the test with K-562 leukemia was 31.4%; in the test with MALME-3M melanoma, 99.6%; in the test with MDA-MB-231 breast, 93.4%; in the test with RXF 393 renal it was 126%; in the test with SF-268 CNS, 100%; in the test on SF-295 CNS, 50.3%. Besides, the growth was 85.1% in the test with SF-539 CNS; 82% in the test with UACC-257 melanoma; 67.7% with M14 melanoma; 68.4% in the test on HCT-15 colon; 79.8% in the test on HT29 colon; 90.2% in the test with SNB-75 CNS. In addition, the growth was 64.1% in the test with SNB-19 CNS; 64.3% with U251 CNS; 60.5% with SK-MEL-5 melanoma; 71.8% in the test on UACC-62 melanoma; 82.4% in the test on LOX IMVI melanoma; 108% in the test with SK-MEL-28 melanoma. Further, the growth in the test with SK-MEL-2 melanoma is 86%.
As to `C[C@]12CC[C@@H]3c4ccc(O)c([N+](=O)[O-])c4CC[C@H]3[C@@H]1CC[C@@H]2NS(=O)(=O)c1ccc(C(F)(F)F)cc1`, the growth was 6.98% (active) with K-562 leukemia; 31% in the test on MALME-3M melanoma; -9.58% (active) in the test with MDA-MB-231 breast; -1.18% (active) with RXF 393 renal; 36% with SF-268 CNS; 18.7% with SF-295 CNS. Besides, the growth with SF-539 CNS was 62.4%; in the test on UACC-257 melanoma, 44%; with M14 melanoma it was 34.2%; in the test with HCT-15 colon it was 18%; with HT29 colon, 48%; in the test on SNB-75 CNS it was 40.5%. For the same compound, the growth in the test with SNB-19 CNS is 48.7%; in the test with PC-3 prostate it was 24.2%; in the test with SK-MEL-5 melanoma, 20.4%; with UACC-62 melanoma, 36.1%; in the test on SK-MEL-28 melanoma, 43.5%.
Turning to `CN1CCN(Cc2ccc(NC(=O)c3[nH]ncc3Nc3ccnc4ccnn34)cc2)CC1`, the growth in the test with K-562 leukemia is 34.9%; in the test on MALME-3M melanoma, 58.9%; with MDA-MB-231 breast it was 99.9%; in the test on RXF 393 renal it was 51.5%; with SF-268 CNS it was 63.7%; in the test on SF-295 CNS, 88.7%. Moreover, the growth in the test on SF-539 CNS is 40.9%; with UACC-257 melanoma it was 77.9%; in the test with M14 melanoma, 57.1%; in the test on HCT-15 colon it was 98%; with HT29 colon it was 67%; with SNB-75 CNS, 63.2%. For the same compound, the growth in the test on U251 CNS was 62%; in the test on PC-3 prostate, 55.9%; in the test on SK-MEL-5 melanoma, 71.6%; in the test on UACC-62 melanoma it was 67.7%; with LOX IMVI melanoma, 24.1%; with SK-MEL-28 melanoma, 65.6%. The growth with SK-MEL-2 melanoma was 60.6%.
Consider `COc1cc(Oc2cc(-c3cccnc3)ccc2NC(=O)Nc2ccc(F)cc2F)cc(OC)c1OC`, for which the growth in the test on K-562 leukemia was 96.6%; in the test with MALME-3M melanoma, 105%; with MDA-MB-231 breast, 91.5%; in the test with RXF 393 renal it was 97.5%; in the test with SF-268 CNS it was 107%; with SF-295 CNS it was 110%. Moreover, the growth was 105% in the test with SF-539 CNS; 92.6% in the test with UACC-257 melanoma; 110% with M14 melanoma; 111% with HCT-15 colon; 105% in the test on HT29 colon; 83.8% with SNB-75 CNS. The growth is 92.2% with U251 CNS; 84.3% with PC-3 prostate; 92.6% with SK-MEL-5 melanoma; 88.9% with UACC-62 melanoma; 107% in the test with LOX IMVI melanoma; 119% with SK-MEL-28 melanoma. Further, the growth with SK-MEL-2 melanoma is 112%.
For `Cc1cc(C(C)(C)c2cc(C)c(O)c(CN(C)C)c2)cc(CN(C)C)c1O`, the growth was 76.6% in the test on K-562 leukemia; 57.7% with MALME-3M melanoma; 59.5% with MDA-MB-231 breast; 61.5% in the test with RXF 393 renal; 101% in the test with SF-268 CNS; 100% in the test with SF-295 CNS. For the same compound, the growth is 80.3% in the test on SF-539 CNS; 85% in the test on UACC-257 melanoma; 77.7% with M14 melanoma; 80.8% in the test on HCT-15 colon; 76.3% in the test on HT29 colon; 90.1% with SNB-75 CNS. The growth with U251 CNS is 67.8%; in the test with PC-3 prostate it was 80%; in the test on SK-MEL-5 melanoma, 85.8%; in the test on UACC-62 melanoma, 75.5%; in the test with LOX IMVI melanoma, 81.8%; in the test with SK-MEL-28 melanoma it was 79.2%. In the test on SK-MEL-2 melanoma, the growth was 101%.
With `COc1ccc(C2CC(c3cccc(Nc4ccnc5cc(Cl)ccc45)c3)=NN2C=O)cc1` (stereo not given), the growth in the test on K-562 leukemia is 14.4%; in the test on MALME-3M melanoma, 55.8%; in the test on MDA-MB-231 breast, 24.3%; in the test with RXF 393 renal, -5.62% (active); with SF-268 CNS, 44.5%; in the test on SF-295 CNS, 2.43% (active). The growth was -1.14% (active) in the test on SF-539 CNS; 63.3% in the test on UACC-257 melanoma; 25.2% with M14 melanoma; 27.8% in the test on HCT-15 colon; -55.8% (active) with HT29 colon; 42.3% in the test with SNB-19 CNS. Also, the growth in the test on U251 CNS was 16.5%; with PC-3 prostate, 25.7%; in the test with SK-MEL-5 melanoma, 14%; in the test on UACC-62 melanoma, 36%; in the test with LOX IMVI melanoma, 31.7%; in the test with SK-MEL-28 melanoma it was 62.4%. The growth with SK-MEL-2 melanoma is -9.66% (active).
Take `N#Cc1c(N2CCOCC2)nc2sc3cc(Cl)ccc3n2c1=N`: the growth in the test on K-562 leukemia is 106%; with MALME-3M melanoma, 117%; in the test on MDA-MB-231 breast it was 75.9%; in the test with RXF 393 renal it was 72.7%; in the test on SF-268 CNS it was 94.4%; with SF-295 CNS it was 118%. Further, the growth is 97.3% in the test with SF-539 CNS; 103% in the test with UACC-257 melanoma; 111% in the test on M14 melanoma; 102% in the test on HCT-15 colon; 98.5% in the test on HT29 colon; 77.8% in the test on SNB-19 CNS. For the same compound, the growth was 96.6% in the test with U251 CNS; 75.9% with PC-3 prostate; 78.3% in the test on SK-MEL-5 melanoma; 89.4% in the test on UACC-62 melanoma; 93% with LOX IMVI melanoma; 103% with SK-MEL-28 melanoma. The growth in the test with SK-MEL-2 melanoma is 103%.
Consider `N#CCCCCCn1c2ccccc2c2c3c(c4c5ccccc5[nH]c4c21)C(=O)N(O)C3=O`, for which the growth in the test with K-562 leukemia was 6.27% (active); with MALME-3M melanoma, -34.6% (active); in the test on MDA-MB-231 breast, 16.1%; in the test with RXF 393 renal, -30.7% (active); with SF-268 CNS it was 11.3%; with SF-295 CNS it was -17.2% (active). The growth was -95.4% (active) with SF-539 CNS; 20.5% in the test with UACC-257 melanoma; 11.9% in the test with M14 melanoma; 15.9% in the test with HCT-15 colon; 3.99% (active) with HT29 colon; 29.4% in the test with SNB-75 CNS. The growth in the test with U251 CNS was -46.2% (active); with PC-3 prostate, -3.49% (active); with SK-MEL-5 melanoma it was -97% (active); with UACC-62 melanoma it was -35.7% (active); in the test on LOX IMVI melanoma it was -81% (active); in the test with SK-MEL-28 melanoma, -2.36% (active). In the test on SK-MEL-2 melanoma, the growth is 3.52% (active).

For the origin of these results see PubChem BioAssay (NCI).
